Reference: ChEMBL document CHEMBL3433997, “St. Jude Leishmania screening dataset” (2016)

Assays:
Format in all cases: functional
[1] = target: Solute carrier family 2, facilitated glucose transporter member 1 (Homo sapiens) (UniProt P11166); experiment: ST_JUDE_LEISH: Cytotoxicity at 2uM final concentration against transgenic Leishmania Mexicana promastigotes LmGLUT1 that are glucose transport deficient and complemented with the human glucose transporter GLUT1. Activity is measured by DNA content using SYBR green in vitro
[2] = target: Hexose transporter 1 (Plasmodium falciparum) (UniProt O97467); experiment: ST_JUDE_LEISH: Cytotoxicity at 2uM final concentration against transgenic Leishmania Mexicana promastigotes LmPfHT that are glucose transport deficient and complemented with the Plasmodium falciparum hexose transporter. Activity is measured by DNA content using SYBR green in vitro
[3] = target: Glucose transporter (Leishmania mexicana) (UniProt O61059); experiment: ST_JUDE_LEISH: Cytotoxicity at 2uM final concentration against transgenic Leishmania Mexicana promastigotes LmGT2 that are glucose transport deficient and complemented with the L. Mexicana glucose transporter 2. Activity is measured by DNA content using SYBR green in vitro

Chain of Solute carrier family 2, facilitated glucose transporter member 1 (Homo sapiens) (P11166 whole entry): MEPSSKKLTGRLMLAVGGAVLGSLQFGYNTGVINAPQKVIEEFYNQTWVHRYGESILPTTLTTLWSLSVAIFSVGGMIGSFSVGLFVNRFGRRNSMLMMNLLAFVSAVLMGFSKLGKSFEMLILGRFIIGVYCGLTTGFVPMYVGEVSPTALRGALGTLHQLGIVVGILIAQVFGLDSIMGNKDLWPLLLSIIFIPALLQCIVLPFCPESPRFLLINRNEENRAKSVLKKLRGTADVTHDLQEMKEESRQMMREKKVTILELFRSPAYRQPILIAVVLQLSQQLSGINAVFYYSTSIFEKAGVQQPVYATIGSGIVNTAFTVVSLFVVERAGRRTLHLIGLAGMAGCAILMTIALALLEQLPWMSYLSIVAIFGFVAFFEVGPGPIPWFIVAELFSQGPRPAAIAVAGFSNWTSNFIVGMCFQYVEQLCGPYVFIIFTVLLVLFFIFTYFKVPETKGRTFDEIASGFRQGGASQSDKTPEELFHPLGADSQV

Row | SMILES | inhibition [1] [%] | inhibition [2] [%] | inhibition [3] [%]
1 | CCNc1cc(C)nc(Nc2ccc(NC(=O)c3ccc(OC)c(OC)c3)cc2)n1 | 5.48 | 1.84 | 2.34
2 | CC(C)c1ccc(NC(=O)c2ccc(C(=O)NCC3CCN(CC4CCCCC4)CC3)cc2)cc1 | 3.12 | 1.53 | 1.95
3 | CCNC(=O)Nc1ccc(-c2cnc(N)c(-c3nc4ccc(OC)cc4[nH]3)c2)cc1 | 3.5 | 4.42 | 3.1
4 | COc1cc(OC)c(NC(=O)C2c3ccccc3C(=O)N(C)C2c2cccs2)cc1Cl (configuration not stated) | 2.2 | 5.87 | 5.98
5 | O=c1cc(NCCCNCc2ccc(Cl)c(Cl)c2)[nH]c2cc(Cl)ccc12 | 2.05 | 3.29 | 2.73
6 | CN(CCCNCc1cccc2ccccc12)CCCNCc1cccc2ccccc12 | 1.31 | 0.53 | 1.98
7 | Cc1noc(C)c1-c1cccc(CNCc2ccc(-c3cccc(-c4nc5cccc(C)c5[nH]4)c3)cc2)c1 | 0.9 | -2.28 | -4.14
8 | COc1cc(NC(=O)N2CCOC(CCN3CCC(c4ccccc4)CC3)(c3ccc(Cl)c(Cl)c3)C2)cc(OC)c1 (configuration not stated) | 0.76 | 1.73 | -1.37
9 | c1ccc(CCNCc2cccc(-c3ccccc3CNCc3ccc4c(c3)OCO4)c2)nc1 | 0.71 | 0.88 | 0.68
10 | CCCCCCN1CCC(NCc2ccc(CN(C)C)cc2)CC1 | 0.45 | 2.27 | -7.52
11 | COc1ccc(Cl)cc1N1CCN(CCCNC(=O)c2ccc(-c3nc4cc(Cl)c(Cl)cc4[nH]3)c(C)c2)CC1 | 1.66 | 0.9 | 1.04
12 | COc1ccccc1N1CCN(CCCCNC(=O)c2ccc(NC(=O)c3ccc(OC(F)(F)F)cc3)cc2)CC1 | 1.23 | -0.16 | 1.25
13 | O=C(O)c1ccc(OCOCOc2ccc(C(=O)O)c(O)c2)cc1O | 5.67 | 5.54 | 3.43
14 | Cc1[nH]c(C)c(-c2ccc(CCc3ccc(N)cc3)cc2)c(=O)c1Cl | 4.43 | 6.39 | 1.77
15 | CC(C)c1cccc(OCC2CCN(c3ncc(C(=O)Nc4ccccc4)cc3Cl)CC2)c1 | 2.96 | 1.07 | -2.66
16 | CNC(=O)NC1=NC(C)(C)N(OCc2ccc(Cl)c(Cl)c2)C(NC(=O)NC)=N1 | 1.27 | 0.11 | 0.39
17 | O=C(Nc1ccc(N2CCN(c3ncccc3C(F)(F)F)CC2)nc1)c1cccs1 | 2.6 | 3.03 | 0.38

Row | SMILES | inhibition [1] [%] | inhibition [2] [%] | inhibition [3] [%]
18 | O=C(/C=C/c1ccc(Cl)c(Cl)c1)NCCCCCN1CCCN(C(=O)Nc2ccc(F)c(Cl)c2)CC1 | 1.23 | 1.72 | 3.64
19 | CC1(C)NC(N)=NC(=N)N1OCCCOc1cccc(Cl)c1 | 3.04 | 5.38 | 2.82
20 | COc1ccc(C#Cc2ccc(-c3c(C)[nH]c(C)c(Cl)c3=O)cc2)cc1 | 6.05 | 8.9 | 4.03
21 | CN(C)c1ccc(-c2csc(C(=O)NC3CCN(CCC(C)(C)C)C3)c2)cc1 (configuration not stated) | 3.05 | 4.39 | 2.37
22 | CC1(C)NC(N)=NC(=N)N1OCCCOc1cc(Cl)cc(Cl)c1 | 4.4 | 7.49 | 2.47
23 | CC1CNC(c2ccc(NC(=O)Nc3ccc(C4=NC(C)CN4)cc3)cc2)=N1 (configuration not stated) | 4.6 | 5.64 | 3.84
24 | COc1ccc2c(c1CCNCCCCNCCc1c(OC)ccc3c1CCCC3)CCCC2 | 47.3 | 61.4 | 52.9
25 | CCOc1ccc(C(=O)Nc2cc(Cl)ccc2O)cc1Cl | -1.03 | 0.11 | -1.5
26 | O=C(Nc1ccc(OC2CCN(Cc3ccc(F)cc3)C2)c(Cl)c1)c1ccoc1 (configuration not stated) | 0.67 | 1.54 | 0.61
27 | O=C(CN1CCN(S(=O)(=O)C=Cc2ccccc2)CC1)Nc1cc(C(F)(F)F)ccc1Cl | 9.54 | 7.6 | 8.72
28 | CC(C)[C@H](NCC(=O)c1ccccc1)C(=O)O | -0.14 | 0.65 | -0.17
29 | COc1ccc(OC)c(NC(=O)CSc2nc(-c3ccccc3Cl)ns2)c1 | 0.9 | 0.98 | -1.15
30 | O=[N+]([O-])c1ccccc1/C=N/Nc1ccnc2ccc(C(F)(F)F)cc12 | -0.59 | 2.42 | 0.08
31 | O=C(Nc1ccc(-c2cccc(-c3nc4cc(F)ccc4[nH]3)c2)cc1)Nc1ccsc1 | 5.02 | 6.71 | 0.78
32 | O=c1cc(NCCC(CNCc2cc3ccccc3o2)NCc2cc(Br)cc(Br)c2)[nH]c2ccccc12 (configuration not stated) | 0.2 | 0.33 | 2.33
33 | Cc1ccc(-n2cc(CNCCCn3ccnc3)c(-c3cccc(C)c3)n2)cc1 | 4.3 | 6.62 | 3.71
34 | N#Cc1ccc(-c2ccc(C(=O)NC3CCN(CCN4CCc5c(cccc5C(F)(F)F)C4)CC3)cc2)cc1 | -0.45 | -0.02 | 1.46
